The campaign covered roughly 85,000 compounds. About 440 (0.52%) showed an effect of 50% or more. This is one part of a sample in which strong results are shown more often than they occur.
Assay: In vitro enzyme assay to detect hydrolysis of chlorophenol red-beta-D-[…] directly proportional to the number of Toxoplasma stably expressing beta-galactosidase
Format: functional, organism-based, Toxoplasma gondii
Parameters: scale not given: in the data most compounds retested in dose-response had high values

| Structure (SMILES) | Percent Effect (10 µM) [%] | Percent Effect (50 µM) [%] |
| --- | --- | --- |
| Cc1cc(C(=O)NCc2ccc(CO)cc2)cc(C)n1 |  | 4.895 |
| Cc1cccc(OCCN2CCN(Cc3noc(C)n3)CC2)c1 | -13.55 |  |
| Cc1cc(C(=O)Nc2ccc3c(c2)CC(=O)N3)c(C)o1 |  | 62.73 |
| Cc1cc(F)cc(S(=O)(=O)NCCN)c1 |  | -4.306 |
| NC(=O)C1CCCN1C(=O)C1CCNCC1 (stereo not drawn) |  | -2.32 |
| Cn1nccc1NC(=O)N1CCOCC1C1CC1 (stereo not drawn) |  | -2.135 |
| CCCn1nc2c(cc1=O)CN(c1ncnc3ccsc13)CC2 | -2.045 |  |
| CC(CC(=O)NCCCS(N)(=O)=O)c1cccc(F)c1 (stereo not drawn) |  | 3.903 |
| Cc1ccc(CN(CCCn2ccnc2)Cc2cccs2)s1.O=C(O)CC(O)(CC(=O)O)C(=O)O | 13.55 |  |
| Cc1nccn1CCNc1cc(C2CC(O)C2)ncn1 (stereo not drawn) |  | 47.03 |
| CNC(=O)CN1CCCC(CO)(CCCOC)C1 (stereo not drawn) |  | 5.203 |
| CN(CCC(N)=O)Cc1ccc(Cl)s1 |  | -3.537 |
| CC(Sc1n[nH]c(-c2ccccn2)n1)C(=O)N(C)C (stereo not drawn) |  | 2.084 |
| Cc1nn(C)c2c(NCc3cccnc3)nc(C(C)C)nc12 | 25.8 |  |
| CCc1ccc(CN(CCO)Cc2nccn2C)nc1 |  | 67.1 |
| Cc1nnc2n1N=C(c1ccccc1)CS2 |  | 84.29 |
| Cc1ccccc1CNC(=O)N(C)Cc1nnc[nH]1 |  | -3.326 |
| Cc1cc(C(=O)Nc2cccc(C[S+](C)[O-])c2)on1 (stereo not drawn) |  | 98.42 |
| Cn1nc(C(=O)NC2CC2)cc1NC(=O)C1CC1 | -1.586 |  |
| COC(=O)c1cnc2[nH]nc(C)c2c1 |  | 55.45 |
| N#Cc1ccnc(SCc2ccncc2)c1 |  | 30.75 |
| CC(C)n1cc(S(=O)(=O)N2CCCCC2)cn1 | 1.913 |  |
| CCSCCC(C)N(C)C(=O)c1ccn(C)c(=O)c1 (stereo not drawn) |  | -4.294 |

| Structure (SMILES) | Percent Effect (10 µM) [%] | Percent Effect (50 µM) [%] |
| --- | --- | --- |
| NCc1ccnc(OCC2CC2)c1 |  | 3.263 |
| COc1ccccc1CNC(=O)C1=NN(c2ccc(C)cc2)C(=O)CN1 | 57.58 |  |
| CCN1CCCC1CNS(=O)(=O)CCCC#N (stereo not drawn) |  | -20.61 |
| Clc1ccc2nc(N3CCC(NCCCC4CCOC4)CC3)sc2c1 (stereo not drawn) | -1.385 |  |
| O=C(CSCC(=O)NC1CC1)Nc1ccccc1 |  | 16.41 |
| NCCNc1ccc2ccccc2n1 |  | -5.159 |
| COc1cccc(NC(=O)Nc2ccc3c(c2)CC(=O)N3)c1 | 14.2 |  |
| Oc1cc(C2CCCCN2Cc2cccs2)nc(-c2ccncc2)n1 (stereo not drawn) | -14.06 |  |
| COCC(=O)N1CCN(c2ncnc3cccc(F)c23)CC1 | -5.192 |  |
| CC(C)n1nc2c(cc1=O)CN(c1ncnc3ccccc13)CC2 | -24.89 |  |
| CNC(=O)CSCc1ccc2ccccc2n1 |  | 15.55 |
| Cn1cc(NC(=O)CCc2ccccn2)cn1 |  | -11.54 |
| NCC(=O)Nc1cc(C(F)(F)F)c[nH]c1=O |  | -2.166 |
| Cc1cc(NC(=O)c2ccc(F)cc2)[nH]n1 |  | -8.221 |
| NCC1CCCN(c2ncccn2)C1 (stereo not drawn) |  | 3.495 |
| CC(C)n1cc(S(=O)(=O)N2CCCCCC2)cn1 | 51.25 |  |
| CC(C)c1ccc(S(=O)(=O)C(C)C(N)=O)cc1 (stereo not drawn) |  | -3.645 |
| CC(C)COCCC(=O)Nc1nccs1 |  | 97.25 |
| CNc1cc(OC)ccn1 |  | -16.02 |
| CCCc1nc(NCCOC)c2c(n1)c(C)nn2CC | 57.71 |  |
| Cc1nn(C)cc1-c1cc(C(F)(F)F)nc(NC2CCN(C)CC2)n1 | 3.167 |  |
| CC(Cc1ccco1)NS(=O)(=O)N1CCCCC1 (stereo not drawn) | 0.1189 |  |
| CCCn1c(NCCc2ccccc2)nc2c(C)nn(C)c2c1=O | 74.28 |  |

| Structure (SMILES) | Percent Effect (10 µM) [%] | Percent Effect (50 µM) [%] |
| --- | --- | --- |
| CCc1nnc(Nc2cc(C)nc(C3CCN(c4ccncn4)C3)n2)s1 (stereo not drawn) | 84.37 |  |
| O=C(c1cc(-c2cccs2)cs1)N1CCSCC1 | -31.67 |  |
| CC(=O)c1ccc(C(=O)NCCCOC(C)c2ccccc2)s1 (stereo not drawn) | -2.061 |  |
| O=C(O)C(F)(F)F.O=C([C@@H]1CCO[C@@H]2CCN(Cc3cccs3)C[C@H]21)N1CCCCO1 | -10.74 |  |
| Cn1nc2c(cc1=O)CN(c1nc3ccccc3s1)CC2 | -0.5196 |  |
| COC1CNc2ccccc2C1 (stereo not drawn) |  | -15.01 |
| NC(=O)CCC(=O)c1ccc2c(c1)OCCO2 |  | -23.48 |
| O=C(NCc1c[nH]nn1)C1(Cc2ccccc2)CCC1 |  | -1.868 |
| N[C@@H]1CCC[C@@H](Oc2ccc(F)cc2Oc2ccccc2)[C@@H]1O | 2e-14 |  |
| O=C1COCC(Cc2ccccc2)N1 (stereo not drawn) |  | -23.94 |
| CCCn1cnnc1CNC |  | 0.9072 |
| Cc1nc(N2C[C@@H](CN3CCCCC3)[C@@H](CO)C2)c2sccc2n1 | -8.225 |  |
| CC(C)CC(C)CN1CCN(CCS(C)(=O)=O)CC1 (stereo not drawn) |  | -18.72 |
| CCn1cc(NC(=O)c2cc(C)nc(N3CCOCC3)n2)cn1 | 48.82 |  |
| CCC(C)C(=O)Nc1ccc(C(=O)N2CCCC2)cc1 (stereo not drawn) |  | -4.343 |
| CCn1ncnc1CN1CCCC2(C1)CN(C)C(=O)O2 (stereo not drawn) |  | -8.186 |
| N#CCCNC(=O)CN1CCCC1 |  | 96.45 |
| OCc1cnc2c(F)cccc2c1 |  | -7.989 |
| CC(C)n1cccc1C(=O)NCCc1cncn1C |  | 7.567 |
| CNc1cc(-c2cccc(OC)c2)[nH]n1 |  | 98.42 |
| Oc1cc(C2CCCCN2Cc2cccs2)nc(-c2ccccn2)n1 (stereo not drawn) | 91.06 |  |
| CSCCCNC(=O)Nc1ncnn1C |  | -6.612 |
| Cc1nnc2n1CCC(NC(=O)c1cnccn1)CC2 (stereo not drawn) |  | 2.489 |

| Structure (SMILES) | Percent Effect (10 µM) [%] | Percent Effect (50 µM) [%] |
| --- | --- | --- |
| O=C(CN1CCn2ccnc2C1)NC1CCS(=O)(=O)C1 (stereo not drawn) |  | 6.953 |
| COC(=O)c1ccc2c(c1)N(C)C(=O)CO2 |  | -4.49 |
| O=C(NCC(F)(F)F)C1CCN(CC(F)F)CC1 |  | -5.562 |
| CCC(C)C(=O)NCCCn1nc(C)cc1C (stereo not drawn) | 6.68 |  |
| CCN1C[C@H](NC(=O)c2ccc(Cl)s2)[C@@H](OC)C1 |  | 2.981 |
| COC[C@H]1CCC[C@H]1NC(=O)CCn1cncn1 |  | 1.07 |
| Cc1cccc(CN(CCO)Cc2nccn2C)n1 |  | 18.88 |
| NC(=O)C(NC(=O)C1CC=CC1)c1ccc(F)cc1 (stereo not drawn) |  | -2.351 |
| CCC(CC)NC(=O)CSc1nnc(N)n1C |  | -0.697 |
| CC(NC(=O)NCCCN1CCCCCC1=O)c1nncn1C (stereo not drawn) | 20.07 |  |
| CCC(=O)NC(C)(C#N)C(C)C (stereo not drawn) |  | 2.056 |
| Cc1csc(CCNC(=O)CSCC#N)n1 |  | -3.488 |
| NC[C@@H]1CC(=O)N(C2CC2)[C@H]1c1ccncc1 |  | -2.453 |
| COC(=O)c1cccc(COC(=O)CCNC(C)=O)c1 |  | -1.212 |
| Cc1ccoc1C(=O)NC1CCN(Cc2ccccc2F)CC1 | -8.886 |  |
| COCCC1(CN2CCC(C(N)=O)C2)CCC1 (stereo not drawn) |  | 68.22 |
| NCc1cccc(OCC(F)F)c1 |  | -2.735 |
| CCN(CC)c1nc(Nc2cccc(C(=O)O)c2)nc2ccccc12 | -21.05 |  |
| CCCc1nc(NCCCOC)c2c(n1)c(C)nn2CC | 90.71 |  |
| Cc1ccc(O)c(CN(CCCn2ccnc2)Cc2ccc(C)s2)c1.O=C(O)CC(O)(CC(=O)O)C(=O)O | 4.169 |  |
| CC(=O)Nc1ncc(Br)s1 |  | 8.521 |
| NCc1cnn(-c2ccc(F)cc2)c1 |  | 4.484 |
| Cc1cc(C)n(CC2CCCN2CCS(C)(=O)=O)n1 (stereo not drawn) | -2.075 |  |

| Structure (SMILES) | Percent Effect (10 µM) [%] | Percent Effect (50 µM) [%] |
| --- | --- | --- |
| O=C(CNC(=O)c1cccs1)c1ccccc1 |  | -23.7 |
| CN(C)c1ncc2c(n1)CCCC2NC(=O)C1CC1 (stereo not drawn) | 7.926 |  |
| NC(=O)Cc1ccc(-c2ccc(C(N)=O)c(Cl)c2)cc1 |  | -4.393 |
| Cc1ccc(-c2[nH]c3ccccc3c2C(=O)O)c(C)c1 | -0.6823 |  |
| CCC(C)(O)CCN (stereo not drawn) |  | 17.18 |
| CCNC(C)(C)C(=O)N(C)Cc1ccc(OC)c(F)c1 |  | 94.51 |
| O=c1[nH]cccc1-c1nccc(C2(c3ccccc3Cl)CCNCC2)n1 | 22.57 |  |
| Cc1ccc2[nH]c(CN3CCC(O)C3)cc(=O)c2c1 (stereo not drawn) |  | -10.62 |
| Cc1nn(C)c2c(=O)n(Cc3ccc(F)cc3)nnc12 | 62.42 |  |
| CS(=O)(=O)N1CCC(CN)C1 (stereo not drawn) |  | 0.02635 |
| CNC(=O)[C@@H]1CCCN1 |  | -5.087 |
| Cc1cn2c(n1)C(CNCc1cnn3ccccc13)CCC2 (stereo not drawn) | -1.725 |  |
| CCNC(=O)CNc1nccc(OC)n1 |  | 5.07 |
| O=C(CN1CCN(CCO)CC1)Nc1ccc(Br)cn1 |  | 2.183 |
| CC(NC(=O)c1ccc(Cl)cc1)c1nnc(SCC(=O)O)n1C (stereo not drawn) | 78.32 |  |
| CC(C)c1cc(NC(=O)c2ccc(NC3CC3)nc2)[nH]n1 | 3.917 |  |
| CCC(OCCO)c1ccccc1 (stereo not drawn) |  | -3.537 |
| CC(Cn1cccn1)NC(=O)c1cncc(Br)c1 (stereo not drawn) |  | 6.883 |
| N#Cc1ccnc(SCC(=O)Nc2ccncc2)c1 |  | 98.13 |
| c1cc(-c2cnccn2)cc(-c2ccn(CCN3CCCCC3)n2)c1 | -6.783 |  |
| Cc1ccc(-c2cccc(N3CCC(NC4CCOCC4)CC3)c2)cc1 | 36.9 |  |

Reference: ChEMBL document CHEMBL3988442, “University of Dundee, Small-Polar-MMV Screening Library” (2021)
